In the library only some 1.1% were active in any assay of this set; here they are far more common.
S1P2 agonist: agonists of human S1P2 receptor | O95136 | S1P2-expressing cell line, agonist reporter read-out | activation, % at 4.5 µM | hit rate 0.46% among 97,000 | AID 729; in the data active = activation above about 16%;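 note: 0% = vehicle low control and 100% = maximal reference agonist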
Target sequence (O95136 whole entry, looked up): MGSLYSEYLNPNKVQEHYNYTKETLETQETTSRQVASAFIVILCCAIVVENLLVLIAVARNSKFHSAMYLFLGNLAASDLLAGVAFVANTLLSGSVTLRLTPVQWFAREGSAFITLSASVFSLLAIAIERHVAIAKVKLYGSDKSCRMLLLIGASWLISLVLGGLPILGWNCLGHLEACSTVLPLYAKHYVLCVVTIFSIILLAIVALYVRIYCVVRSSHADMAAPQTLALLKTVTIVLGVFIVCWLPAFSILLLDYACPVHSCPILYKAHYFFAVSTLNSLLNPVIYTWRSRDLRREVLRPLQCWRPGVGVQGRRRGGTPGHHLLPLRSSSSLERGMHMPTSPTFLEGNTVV
GALR2 blocker: antagonists of human galanin receptor 2 (GALR2) | O43603 | inhibition, % at 4 µM | hit rate 0.39% among 140,000 | GALR2-expressing cells, antagonist mode; in the data active = inhibition above about 27%;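 note: cells stimulated with galanin 1-16 at roughly its EC80; 0% = agonist challenge control and 100% = basal control without agonist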
S1P2 antag: antagonists of human S1P2 receptor. AID 736. hit rate 0.21% among 97,000. cell-based S1P2 antagonist assay, inhibition at 5 uM. O95136. inhibition, % at 5 µM; in the data active = inhibition above about 45%;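 note: CRE beta-lactamase reporter cells expressing human S1P2 stimulated with S1P; 0% = agonist at EC80 alone and 100% = agonist plus reference antagonist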
GALR2 ag: GALR2 (human) receptor agonism | hit rate 0.48% among 140,000 | O43603 | activation, % (test concentration not listed) | AID 803 | GALR2-expressing cells, agonist activation read-out; in the data active = activation above about 5%, passing the limit was not always enough;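 note: 0% = vehicle buffer wells and 100% = reference agonist at full effect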
Starred values were filed as active, the others as inactive; . = no result shown.

SMILES	S1P2 agonist	GALR2 blocker	S1P2 antag	GALR2 ag
COc1ccc(OC)c(N=c2oc3cc(O)ccc3cc2C(N)=O)c1	5	-7	-2	5.3*
NC(=S)N/N=C/c1ccccc1OCCSc1ccc(Cl)cc1	.	0	.	-1
Brc1ccc(-c2ccc(/C=N/Nc3nncc(-c4ccccc4)n3)o2)cc1	-2	2	-7	-2
Cc1nn(C)cc1/C=N/NC(=O)Cn1nccc1C	.	-12	.	-1
Oc1cccc2ccc(Nc3ccccn3)nc12	.	30*	.	-2
O=C(Cc1ccc(F)cc1)Oc1ccc(C(=S)N2CCCC2)cc1	.	-1	.	0
O=C(NC(Nc1ncc(S(=O)(=O)c2ccc([N+](=O)[O-])cc2)s1)(C(F)(F)F)C(F)(F)F)c1ccc(Cl)cc1	-6	16	47*	-3
O=C(CN1C(=O)NC2(CCCCC2)C1=O)Nc1ccccc1Cl	.	10	.	-1
CCOC(=O)c1cc2c(=O)n3ccccc3nc2n(CCCOC)c1=NC(C)=O	35*	-14	-56	13*
O=C(OCCN1C(=O)c2ccccc2C1=O)c1cc(S(=O)(=O)N2CCOCC2)ccc1F	18*	1	-28	-2
COc1ccc(NC(=O)C(C)Sc2nnc3c4c(nc(-c5ccc(OC)cc5)n23)CC(C)(C)OC4)cc1 (stereo not drawn)	.	0	.	-1
CC(=O)c1cccc(NC(=O)c2ccc(Br)o2)c1	.	13	.	-1
Cc1ccc(CNc2ncccc2-c2nc3cc(Cl)ccc3o2)cc1	-6	8	12	-2
O=C1c2cnc3nc(SCc4ccc(Cl)cc4)nn3c2CC2c3ccccc3CCN12 (stereo not drawn)	22*	8	-18	4
COC(=O)c1ccc2c(c1)C(C)(C)C(/C=C/c1ccc(OC)c(OC)c1OC)=[N+]2C	-10	-7	48*	0
NS(=O)(=O)c1ccc(CCNc2ncnc3sccc23)cc1	-7	3	26	-2
COc1cccc(Oc2nnnn2-c2ccccc2)c1	-2	0	-18	-2
CC(/C=N/n1c(-c2ccc(Cl)cc2)n[nH]c1=S)=C\c1ccco1	.	8	.	0
Cc1ccc2nc3c(cc2c1)c(NC(=O)c1ccccn1)nn3CC(C)C	19*	-11	-22	3
CCOc1ccc(NC(=NCc2ccc3c(c2)OCO3)SC2CC(=O)N(c3ccc(C(=O)O)cc3)C2=O)cc1 (stereo not drawn)	.	-1	.	0
Cc1ccc(CNC(=O)c2cc3c(=O)n4ccccc4nc3n(CC3CCCO3)c2=N)cc1 (stereo not drawn)	.	-12	.	8.3*
COc1ccccc1C(=O)N1CCCN(C(=O)c2ccccc2OC)CC1	37*	-9	4	0
COc1ccc(NC(=O)COC(=O)c2ncc(Cl)c(Cl)c2Cl)c(OC)c1	.	1	.	0
CCn1c(=O)c(C(=O)Nn2c(C)nc3ccccc3c2=O)c(O)c2ccccc21	.	2	.	0
Cc1ccc(C(=O)COC(=O)CCc2ccc(S(=O)(=O)N3CCCCC3)cc2)cc1	.	-5	.	0
SMILES	S1P2 agonist	GALR2 blocker	S1P2 antag	GALR2 ag
Cc1c(O)c2c3c(cccc3c1O)C(=O)N(c1ccccc1)C2=O	.	8	.	0
O=C(O)c1cc(-c2cccc(Cl)c2)nc2nc(N3CCCCC3)sc12	.	7	.	-2
c1csc(C2=Nn3c(nnc3-c3ccncc3)SC2)c1	-10	18	49*	-2
O=c1cc(-c2c(F)c(F)c(F)c(F)c2F)oc2c(F)c(F)c(F)c(F)c12	.	69*	.	-1
O=C(Nc1ccc(Oc2ccc(NC(=O)C3CCCO3)cc2)cc1)C1CCCO1 (stereo not drawn)	.	-1	.	-1
CCN(CC)C(=O)c1ccc2c(c1[N+](=O)[O-])C(=O)c1ccccc1C2=O	.	13	.	-1
COc1ccc(C(=O)c2ccc(N(C)C)cc2)c(OC)c1	-2	0	4	-1
COc1ccccc1OCC(=O)c1[nH]c(C)c(C(C)=O)c1C	-3	-1	51*	-2
O=Cc1c[nH]c2ccc(S(=O)(=O)N3CCOCC3)cc12	.	13	.	-2
N#C/C(=C/c1ccc(N2CCCCCC2)o1)c1cccc(F)c1	-4	11	50*	-2
CCN(CC)c1ccc(NC(=O)Nc2ccccc2C(F)(F)F)cc1	62*	10	-6	-3
CCc1ccc(OCC(=O)NC(NC(=S)Nc2ccc(Cl)cc2)C(Cl)(Cl)Cl)cc1 (stereo not drawn)	.	-11	.	0
Cc1ccc(C)c(N2CCN(c3ccc(N4C(=O)COCC4=O)cc3[N+](=O)[O-])CC2)c1	.	8	.	-1
N#C/C(=C\c1ccc(N2CCOCC2)o1)c1ccccc1	-18	27	30	-4
O=c1c2ccccc2[nH]c2ccccc12	.	8	.	5.6*
NS(=O)(=O)c1ccc(N2N=C(c3ccccc3)CC2c2cccc(F)c2)cc1 (stereo not drawn)	.	-11	.	5.9*
Cc1ccc(S(=O)(=O)N2CCCC2C(=O)Oc2ccccc2)cc1 (stereo not drawn)	36*	0	-2	0
Cc1cc(N2CCN(c3nc4ccccc4s3)CC2)n2ncnc2n1	2	19	51*	-1
CCOC(=O)Cc1csc(NC(=S)NC(=O)c2cccc([N+](=O)[O-])c2)n1	.	8	.	-1
Cn1c(C(=O)O)c(CC(=O)Nc2ccc3c(c2)OCCO3)c2ccccc21	-3	2	3	-3
COc1ccc2c(c1)c1ncn(Cc3ccco3)c(=O)c1n2C	19*	-9	-60	1
CCN(CC(=O)Nc1ccccc1Br)Cc1nc2ccccc2c(=O)[nH]1	-6	-2	-2	-2
Cc1cc(NC(=O)COC(=O)c2oc3c(ccc4ccccc43)c2C)no1	.	2	.	5.1*
N=c1c(C(=O)NCC2CCCO2)cc2c(=O)n3ccccc3nc2n1Cc1cccnc1 (stereo not drawn)	.	-1	.	5.8*
C=CCOc1ccc2nnc(C)n2n1	.	-3	.	-1
SMILES	S1P2 agonist	GALR2 blocker	S1P2 antag	GALR2 ag
Cc1cccc(C(=O)NC2CC3CCCC(C2)N3C(=O)NC2CCCCC2)c1 (stereo not drawn)	66*	6	-8	-2
O=C(NCc1ccoc1)c1ccc(NC(=O)c2ccccc2Cl)cc1	-12	29*	12	-2
CN(C(=O)Cc1ccccc1)n1cnnc1	-5	2	4	1
O=C(CSc1nncn1-c1ccccc1)NCc1cccs1	-3	-11	-2	12*
O=C(NCCc1ccccc1)C(=O)N/N=C/c1ccc2c(c1)OCO2	7	7	-14	0
CCOC(=O)CC(=O)CSc1nc(C)cc(C)c1C#N	-5	5	-3	7.2*
COc1cc2c(cc1OC)C1=C(C#N)CC/C(=N\S(=O)(=O)c3cccc(Cl)c3)N1CC2	49*	5	-41	0
O=C(C#Cc1cccc([N+](=O)[O-])c1)c1ccccc1	-10	25	75*	-3
Cc1nn(-c2ccc(F)cc2)c2sc(C(=O)N3CCCCCC3)cc12	30*	-21	-26	1
Cc1n[nH]c(C)c1N1C(=O)c2cccc3cc(Br)cc(c23)C1=O	-5	-5	-10	-1
Cc1cc(C)cc(NC(=O)CSCc2nc3c(nnn3Cc3ccc(F)cc3)c(=O)[nH]2)c1	-4	0	-1	-1
